# Measurements: PubChem BioAssay AID493231 (Broad Institute, 2011)
# Entries with a potency or affinity are not part of this list. Active and inactive are the calls of the source. No rule for the calls is given here.
# Target: Acyl-homoserine lactone acylase PvdQ (Pseudomonas aeruginosa (strain ATCC 15692 / DSM 22644 / CIP 104116 / JCM 14847 / LMG 12228 / 1C / PRS 101 / PAO1)) (UniProt Q9I194)
# Assay: P. aeruginosa PvdQ acylase inhibitors, dose response, biochemical, fluorescence, plate reader and imaging, cherry-picks (AID 493231);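 also: more negative values mean stronger inhibition of the acylase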
# Acyl-homoserine lactone acylase PvdQ (Pseudomonas aeruginosa (strain ATCC 15692 / DSM 22644 / CIP 104116 / JCM 14847 / LMG 12228 / 1C / PRS 101 / PAO1)), sequence (Q9I194 whole entry, looked up): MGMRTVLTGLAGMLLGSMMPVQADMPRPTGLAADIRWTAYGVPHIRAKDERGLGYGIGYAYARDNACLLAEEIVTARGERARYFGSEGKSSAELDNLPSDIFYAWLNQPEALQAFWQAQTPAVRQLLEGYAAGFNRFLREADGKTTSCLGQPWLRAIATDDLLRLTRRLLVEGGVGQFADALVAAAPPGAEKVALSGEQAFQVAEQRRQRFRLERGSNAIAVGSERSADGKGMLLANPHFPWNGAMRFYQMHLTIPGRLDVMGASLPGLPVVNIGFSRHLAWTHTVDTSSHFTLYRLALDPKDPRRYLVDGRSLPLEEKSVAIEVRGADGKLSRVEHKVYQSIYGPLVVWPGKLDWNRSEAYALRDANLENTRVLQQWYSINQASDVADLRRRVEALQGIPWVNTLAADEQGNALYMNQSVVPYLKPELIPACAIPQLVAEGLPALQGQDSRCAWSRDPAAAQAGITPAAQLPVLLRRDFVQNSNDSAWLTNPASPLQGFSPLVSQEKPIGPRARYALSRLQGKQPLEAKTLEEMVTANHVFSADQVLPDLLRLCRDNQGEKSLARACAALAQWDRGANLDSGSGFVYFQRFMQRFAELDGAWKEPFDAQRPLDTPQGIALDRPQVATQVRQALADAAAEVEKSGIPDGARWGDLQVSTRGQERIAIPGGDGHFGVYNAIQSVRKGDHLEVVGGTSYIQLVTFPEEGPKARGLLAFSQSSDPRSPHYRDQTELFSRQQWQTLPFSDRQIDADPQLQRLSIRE
row,SMILES,outcome
1,CS(=O)(=O)N(CC(=O)Nc1ccccc1C(=O)N1CCOCC1)c1ccccc1,inactive
2,Cc1cc(/C=C2\Cc3ccccc3C2=O)c(C)n1-c1ccccc1,inactive
3,Cc1cccc(Nc2nnc(SCC(=O)c3c(N)n(C4CC4)c(=O)[nH]c3=O)s2)c1,inactive
4,Cc1nc2ccc(S(=O)(=O)Nc3ccc(-c4nc5cccnc5s4)cc3)cc2s1,inactive
5,COCCNC(=O)c1cc2nc(-c3ccccc3)cc(C)n2n1,inactive
6,O=C(O)c1cccc(CN2C(=O)c3ccccc3C2=O)c1,inactive
7,COc1cc(NC(=S)NC2CC(C)(C)NC(C)(C)C2)cc(OC)c1,inactive
8,Cc1ccc(CCNC(=O)CCS(=O)(=O)c2ccc(Br)cc2)cc1,inactive
9,Cc1onc(-c2ccccc2)c1C(=O)c1c[nH]c(C(=O)NCCCN2CCOCC2)c1,inactive
10,COc1ccc(CC(=O)NNC(=S)NCC2CC2)cc1OC,inactive
11,COc1ccc(Nc2nnc(-c3ccc(C)cc3)c3ccccc23)cc1C(=O)N1CCCCC1,inactive
12,CN1C(=O)/C(=C/c2ccc(O)c([N+](=O)[O-])c2)N(C)C1=S,inactive
13,CC[N+](CC)(CC)C/C=C/CN1CCCCC1,inactive
14,Cc1ccc(S(=O)(=O)N(CC(=O)N2CCC(C)CC2)c2ccccc2)cc1,inactive
15,Cc1ccc(O)c(NC(=S)NC(=O)/C=C/c2ccco2)c1,inactive
16,CCOC(=S)SCC(=O)Nc1nccs1,inactive
17,O=c1oc(-c2ccc(F)cc2)nc2ccsc12,inactive
18,C=CCn1c(=O)/c(=C/c2ccc(C)o2)s/c1=C(/C#N)C(=O)c1ccccc1,inactive

row,SMILES,outcome
1,COc1ccc(-c2onc3ccc(Br)cc23)cc1,inactive
2,CN(C(=O)CCn1c(=S)oc2ccccc21)c1ccc(F)cc1,inactive
3,CNC(=S)N/N=C/c1cc(C)n(-c2ccc(Cl)c(Cl)c2)c1C,inactive
4,NC(=O)c1ccc(NC(=O)COC(=O)c2n[nH]c3ccccc23)cc1,inactive
5,CCOC(=O)c1[nH]c2c(c1C)C(=O)CC(c1ccco1)C2 (stereo unspecified),inactive
6,CCOC(=O)Nc1ccc2nc(N3CCCCCC3)sc2c1,inactive
7,Cc1cccc2c(=O)cc(C)n(Cc3ccccc3)c12,inactive
8,CCCN(c1nc(C)cc(OC)n1)S(=O)(=O)c1ccccc1,inactive
9,COCC(=O)Oc1c(S(=O)(=O)c2ccc(C)cc2)c(C)nn1-c1ccccc1,inactive
10,CCn1c(SCC(=O)N/N=C/c2ccc(C)o2)nnc1-c1ccc(C(C)(C)C)cc1,inactive
11,O=C(/C=C/c1cccs1)Nc1ccncc1,inactive
12,CN(CC1CCCN(CCc2ccc(F)cc2)C1)C(=O)CCC(F)(F)F (stereo unspecified),inactive
13,N#Cc1cc([N+](=O)[O-])ccc1Oc1cccc(/C=N/NC(=O)c2ccc(Cl)cc2)c1,inactive
14,O=C(O)c1ccc(N=Nc2c(O)ccc3ncccc23)cc1,inactive
15,O=C(CCc1ccccc1)Nc1ccc2c(c1)OCO2,inactive
16,CCSc1nc2cc(OC)c(OC)cc2c(=O)n1CC,inactive
17,Cc1ccc(C(=O)/C=C/Nc2cccc([N+](=O)[O-])c2)o1,inactive
18,NC(=O)c1cc(Sc2ccccc2)nc2ccccc12,inactive
